# Activity calls are given as the source filed them. Unless noted, how the calls were made is not given here.
# Tests used:
# [1] = system: Wnt5a (protein binding on small-molecule microarray); assay: Wnt5a binders on small-molecule microarray, primary screen, biophysical, 635/667 nm fluorescence (AID 1142); settings: 635 nm fluorescence, higher = more signal;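 further: fluorescence read at 667 nm with signal to noise per printed feature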
# [2] = cell viability in Huh7 cells, primary screen, cytotoxicity control for HCV replication inhibitor project, CellTiter-Glo luminescence, basal, 48 h (AID 1143); settings: Huh7 HCV replicon, higher = more signal, called active from +8 up or from −8 down;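 further: Huh7 hepatoma cells carrying a hepatitis C replication reporter with no stimulus; test concentration not given here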
# [3] = P. aeruginosa biofilm formation inhibitors, primary screen, PAO1 strain, BacTiter-Glo luminescence, LB-PBS (AID 1144); settings: 12 h, higher = more signal
# [4] = CREB reporter modulators without forskolin, primary screen, cell-based, PC12, CRE-LacZ reporter, unstimulated (AID 1145); settings: no forskolin, luminescence, 4.5 h, higher = more signal, called active from +8 up or from −8 down
# [5] = CREB reporter modulators under forskolin, primary screen, cell-based, PC12, CRE-LacZ reporter, forskolin-stimulated (AID 1146); settings: luminescence, 4.5 h, higher = more signal, called active from +8 up or from −8 down;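 further: PC12 cells with 6xCRE LacZ reporter stimulated by forskolin 10 µM; beta-galactosidase reporter signal reflecting CREB driven transcription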
# [6] = target: Streptavidin (Streptomyces avidinii) (UniProt P22629); assay: streptavidin binders on small-molecule microarray, primary screen, artefact control for SMM compound annotation, biophysical, 635/667 nm fluorescence (AID 1147); settings: streptavidin binding, higher = more signal;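 further: signal reflects streptavidin binding to arrayed compounds as a control protein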
# Sequence of Streptavidin (Streptomyces avidinii) (P22629 whole entry, looked up): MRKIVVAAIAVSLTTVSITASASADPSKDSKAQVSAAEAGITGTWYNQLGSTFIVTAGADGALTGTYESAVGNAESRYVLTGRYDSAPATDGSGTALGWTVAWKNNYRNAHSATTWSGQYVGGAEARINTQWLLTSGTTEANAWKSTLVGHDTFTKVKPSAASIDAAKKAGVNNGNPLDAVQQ
# [7] = small-molecule binders of probe aInhba, primary screen, biochemical, small-molecule microarray, 635/667 nm fluorescence (AID 1148); settings: higher = more signal;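 further: score merges 667nm spot fluorescence with signal-to-noise for antibody binding to printed compounds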
# Torsin-1A (Homo sapiens) [8] = target: Torsin-1A (Homo sapiens) (UniProt O14656); assay: torsin A binders from cell lysate, primary screen, small-molecule microarray, wild-type, 635/667 nm (AID 1149); settings: COS7 hTOR1A-WT lysate, 635 nm fluorescence, higher = more signal
# Sequence of Torsin-1A (Homo sapiens) (O14656 whole entry, looked up): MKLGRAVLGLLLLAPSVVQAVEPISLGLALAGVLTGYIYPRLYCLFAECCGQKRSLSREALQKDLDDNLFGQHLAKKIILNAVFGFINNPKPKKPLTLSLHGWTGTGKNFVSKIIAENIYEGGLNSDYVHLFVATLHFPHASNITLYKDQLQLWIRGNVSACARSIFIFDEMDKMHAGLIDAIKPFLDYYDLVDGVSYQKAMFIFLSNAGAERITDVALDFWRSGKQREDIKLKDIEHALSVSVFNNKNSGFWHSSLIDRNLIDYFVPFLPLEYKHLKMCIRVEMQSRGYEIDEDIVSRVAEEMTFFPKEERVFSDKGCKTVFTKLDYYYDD
# Torsin-1A (Homo sapiens) [9] = target: Torsin-1A (Homo sapiens) (UniProt O14656); assay: small-molecule binders of mutant TOR1A in lysate, primary screen, cell lysate, small-molecule microarray, COS7 lysate, 635/667 nm fluorescence (AID 1150); settings: COS7 hTOR1A mutant lysate, 635 nm fluorescence, higher = more signal;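 further: score pools 667 nm emission and signal to noise measuring lysate protein binding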
# [10] = system: Sonic hedgehog protein (Shh); assay: small-molecule binders of Shh protein, primary screen, biochemical, small-molecule microarray, 635/667 nm fluorescence (AID 1151); settings: small-molecule microarray binding, 635 nm fluorescence; higher = more signal;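 further: Shh protein binding to compounds spotted on small-molecule microarray slides; score combines spot fluorescence intensity with signal-to-noise across triplicate slides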
# [11] = E. coli DRC41 culture turbidity changes, primary screen, E. coli filamentation inducer project, strain DRC41, OD650, 48 h (AID 1152);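 further: E. coli MC1000 strain DRC41 lacking acrAB efflux pump and sulA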; settings: E. coli DRC41 (acrAB sulA), higher = more signal, called active from +8 up or from −8 down
# [12] = small-molecule binders of probe aLefty1, primary screen, biochemical, small-molecule microarray, 635/667 nm fluorescence (AID 1153); settings: higher = more signal;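 further: score merges spot fluorescence with signal-to-noise ratio from the scanned slide images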
# [13] = PSAC antagonists in infected red cells, primary screen, cell-based, P. falciparum Indochina, OD700, 1 h (AID 1154); settings: P. falciparum Indochina infected RBC osmotic lysis, higher = more signal, called active from +8 up or from −8 down
# [14] = PSAC antagonists in infected red cells, primary screen, cell-based, P. falciparum Indochina, OD700, 2 h (AID 1155);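 further: lysis reports solute entry through the parasite surface anion channel PSAC; channel blockers reduce lysis of infected cells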; settings: P. falciparum Indochina infected erythrocytes, osmotic lysis OD700; higher = more signal, called active from +8 up or from −8 down
# [15] = osmotic lysis modulators in infected erythrocytes, primary screen, PSAC antagonist project, cell-based, P. falciparum Indochina, OD700, 3 h (AID 1156); settings: higher = more signal, called active from +8 up or from −8 down
# [16] = PSAC antagonists in infected red cells, primary screen, cell-based, P. falciparum Indochina, OD700, 18 h (AID 1157); settings: P. falciparum Indochina infected erythrocytes, osmotic lysis OD700, 18 h; higher = more signal, called active from +8 up or from −8 down
# [17] = modulators of S6 phosphorylation in cells, primary screen, cell-based, A549, cytoblot, luminescence, serum-stimulated (AID 1158); settings: A549 phospho-S6 cytoblot, 5 h, higher = more signal;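 further: serum-stimulated A549 lung adenocarcinoma cells; signal is phosphorylated S6 detected by cytoblot immunostaining with HRP secondary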
# [18] = target: NADPH oxidase 2 (Homo sapiens) (UniProt P04839); assay: NOX2-dependent H2O2 signal modulators, primary screen, NOX inhibitor project, cell-based, HEK293-NOX2, PMA-stimulated, Amplex Red fluorescence (AID 1159); settings: 45 min, higher = more signal, called active from +8 up or from −8 down; further: test concentration not given here
# Sequence of NADPH oxidase 2 (Homo sapiens) (P04839 whole entry, looked up): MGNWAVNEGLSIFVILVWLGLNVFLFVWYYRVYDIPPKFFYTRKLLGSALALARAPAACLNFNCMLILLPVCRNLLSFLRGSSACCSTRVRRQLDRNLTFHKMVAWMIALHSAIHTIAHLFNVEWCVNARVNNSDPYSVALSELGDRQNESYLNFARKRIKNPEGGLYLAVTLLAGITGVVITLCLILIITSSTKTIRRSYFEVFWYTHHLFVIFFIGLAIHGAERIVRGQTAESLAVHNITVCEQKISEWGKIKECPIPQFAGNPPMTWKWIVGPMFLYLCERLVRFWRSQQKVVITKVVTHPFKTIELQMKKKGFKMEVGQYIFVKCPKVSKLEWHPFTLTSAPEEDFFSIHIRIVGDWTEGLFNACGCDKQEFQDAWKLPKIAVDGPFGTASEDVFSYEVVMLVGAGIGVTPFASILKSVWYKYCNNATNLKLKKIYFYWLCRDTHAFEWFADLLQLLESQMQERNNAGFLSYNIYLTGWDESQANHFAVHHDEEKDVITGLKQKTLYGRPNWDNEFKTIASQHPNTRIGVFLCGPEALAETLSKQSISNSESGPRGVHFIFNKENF
# [19] = target: NADPH oxidase 4 (Homo sapiens) (UniProt Q9NPH5); assay: NOX4-dependent H2O2 signal modulators, primary screen, NOX inhibitor project, cell-based, HEK293-NOX4, tetracycline-induced, Amplex Red fluorescence (AID 1160); settings: 45 min, higher = more signal, called active from +8 up or from −8 down
# Sequence of NADPH oxidase 4 (Homo sapiens) (Q9NPH5 whole entry, looked up): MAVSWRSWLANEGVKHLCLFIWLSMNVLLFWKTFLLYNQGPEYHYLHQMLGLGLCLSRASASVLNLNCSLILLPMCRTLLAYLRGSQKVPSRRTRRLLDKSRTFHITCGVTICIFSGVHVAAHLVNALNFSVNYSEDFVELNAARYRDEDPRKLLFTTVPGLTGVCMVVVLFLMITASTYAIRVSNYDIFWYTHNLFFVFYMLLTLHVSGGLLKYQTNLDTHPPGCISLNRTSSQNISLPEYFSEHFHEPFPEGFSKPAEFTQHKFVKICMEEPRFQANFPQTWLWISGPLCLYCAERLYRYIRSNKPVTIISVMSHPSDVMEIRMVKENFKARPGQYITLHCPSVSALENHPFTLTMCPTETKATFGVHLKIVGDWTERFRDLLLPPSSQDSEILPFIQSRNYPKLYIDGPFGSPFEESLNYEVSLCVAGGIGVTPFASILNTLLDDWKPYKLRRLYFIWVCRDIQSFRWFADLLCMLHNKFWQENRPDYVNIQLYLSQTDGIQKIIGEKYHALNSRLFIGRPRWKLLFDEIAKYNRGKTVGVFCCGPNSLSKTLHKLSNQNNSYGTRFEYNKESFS
# [20] = target: NADPH oxidase 5 (Homo sapiens) (UniProt Q96PH1); assay: NOX5-dependent H2O2 signal modulators, primary screen, NOX inhibitor project, cell-based, HEK293-NOX5, Amplex Red fluorescence (AID 1161); settings: HEK293-NOX5, ionomycin, 45 min, higher = more signal
# Sequence of NADPH oxidase 5 (Homo sapiens) (Q96PH1 whole entry, looked up): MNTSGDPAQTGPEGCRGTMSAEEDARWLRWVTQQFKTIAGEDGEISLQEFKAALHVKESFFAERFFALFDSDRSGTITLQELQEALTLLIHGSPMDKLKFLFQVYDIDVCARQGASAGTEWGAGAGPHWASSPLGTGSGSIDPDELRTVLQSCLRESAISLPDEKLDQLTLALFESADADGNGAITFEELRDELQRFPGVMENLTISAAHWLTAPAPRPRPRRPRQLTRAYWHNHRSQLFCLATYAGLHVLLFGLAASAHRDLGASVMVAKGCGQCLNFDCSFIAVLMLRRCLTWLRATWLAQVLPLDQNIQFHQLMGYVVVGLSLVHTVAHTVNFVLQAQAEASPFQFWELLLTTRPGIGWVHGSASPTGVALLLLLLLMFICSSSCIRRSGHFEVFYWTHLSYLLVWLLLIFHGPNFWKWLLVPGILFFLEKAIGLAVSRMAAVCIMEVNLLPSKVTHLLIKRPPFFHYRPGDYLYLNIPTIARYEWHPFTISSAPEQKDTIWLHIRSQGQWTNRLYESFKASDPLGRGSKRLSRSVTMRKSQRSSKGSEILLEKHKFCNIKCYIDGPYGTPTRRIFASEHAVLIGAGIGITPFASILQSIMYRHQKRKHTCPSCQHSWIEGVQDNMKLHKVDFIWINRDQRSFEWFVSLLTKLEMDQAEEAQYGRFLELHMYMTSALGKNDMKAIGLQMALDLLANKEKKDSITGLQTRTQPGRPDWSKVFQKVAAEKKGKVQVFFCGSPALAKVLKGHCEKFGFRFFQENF
SMILES,composite z-score [1],z-score [2],z-score [3],z-score [4],z-score [5],composite z-score [6],composite z-score [7],composite z-score (Torsin-1A (Homo sapiens) [8]),composite z-score (Torsin-1A (Homo sapiens) [9]),composite z-score [10],z-score [11],composite z-score [12],z-score [13],z-score [14],z-score [15],z-score [16],z-score [17],z-score [18],z-score [19],z-score [20]
O=C(N1CCOCC1)[C@@]1(CCS(=O)(=O)c2ccccc2)COC(c2ccc(OCCCO)cc2)=N1,-0.102,-0.963 (inactive),0.585 (inactive),0.148 (inactive),1.58 (inactive),-0.411,-0.374,0.385,0.65,-0.784,1.04 (inactive),-0.356,23.8 (active),9.6 (active),1.75 (inactive),1.3 (inactive),-0.713,-1.79 (inactive),0.44 (inactive),-0.597
Cc1ccc(F)cc1S(=O)(=O)N[C@@H]1CCN(C(=O)c2ccc(OC(C)C)cc2)C1,0.336,-0.798 (inactive),0.595 (inactive),2.66 (inactive),-0.906 (inactive),0.224,0.143,0.0677,0.196,0.975,0.295 (inactive),-0.0973,2.54 (inactive),1.02 (inactive),0.79 (inactive),0.427 (inactive),-0.102,-0.471 (inactive),-0.0285 (inactive),-0.257
O=C1O[C@H](c2ccccc2)[C@H](c2ccccc2)N2[C@H]1[C@@H](C(=O)N1CCCCCCC1)[C@]1(C(=O)Nc3ccc(C#CCCO)cc31)[C@H]2c1ccc(OCCO)cc1,2.02,-2.18 (inactive),0.278 (inactive),-1.42 (inactive),-0.757 (inactive),4.02,1.82,3.41,3.46,2.35,0.543 (inactive),3.09,10.3 (active),2.04 (inactive),1.21 (inactive),1.02 (inactive),0.456,1.11 (inactive),0.597 (inactive),1.25
O=C1OCCC=C[C@H]2OC34C=CCN(Cn5nnc6ccccc65)C(=O)[C@H]3N(CCCCCO)C(=O)[C@@H]4C12 (stereo not given in full),-0.355,0.399 (inactive),-1.04 (inactive),0.0564 (inactive),0.804 (inactive),-0.686,-0.0762,0.97,1.15,0.0364,0.592 (inactive),0.119,2.34 (inactive),0.573 (inactive),2.35 (inactive),0.281 (inactive),0.0848,1.4 (inactive),0.279 (inactive),1.51
O=C1OCC=C[C@H]2OC34C=CCN(CCN5CCOCC5)C(=O)[C@H]3N(CCCCCO)C(=O)[C@@H]4[C@@H]12 (stereo not given in full),-0.304,0.0976 (inactive),0.0824 (inactive),2.22 (inactive),-0.555 (inactive),0.257,-0.128,-0.419,0.11,0.175,-0.457 (inactive),-0.045,1.69 (inactive),0.526 (inactive),1.5 (inactive),0.0882 (inactive),2.31,0.922 (inactive),0.379 (inactive),2.1
NC(=O)[C@H]1[C@@H]2C(=O)O[C@@H](c3ccccc3)[C@@H](c3ccccc3)N2[C@@H](c2ccc(O)cc2)[C@]12C(=O)Nc1ccc(C#CC3(O)CCCCCC3)cc12,0.0428,-4.82 (inactive),-0.947 (inactive),0.272 (inactive),1.09 (inactive),0.387,0.0074,0.375,1.37,1.46,0.359 (inactive),0.354,2.63 (inactive),-0.436 (inactive),0.67 (inactive),-1.08 (inactive),1.54,0.487 (inactive),-0.429 (inactive),-2.14
CCCc1cc2c(n1Cc1ccc(OC)cc1)C(C)C1CN(C(=O)c3ccccc3)C(C)(C(=O)OC)C21 (stereo not given),0.562,-3.08 (inactive),0.393 (inactive),0.207 (inactive),1.52 (inactive),1.95,0.297,0.0326,0.773,0.0704,-2.02 (inactive),1.1,3.99 (inactive),0.713 (inactive),1.27 (inactive),0.25 (inactive),-0.57,-1.55 (inactive),-3.23 (inactive),-3.28
CCC[C@@H]1C[C@@]1(CCC)[C@@H](NC(=O)c1ccco1)c1ccc(Cl)cc1,-0.114,-2.99 (inactive),0.789 (inactive),0.58 (inactive),0.974 (inactive),-0.489,0.0074,-1.5,-0.94,-0.323,-1.37 (inactive),-0.0035,1.85 (inactive),0.238 (inactive),0.425 (inactive),0.469 (inactive),-0.0915,-1.46 (inactive),-3.83 (inactive),-0.796
C=CCNC(=O)[C@H]1[C@@H]2C(=O)O[C@@H](c3ccccc3)[C@@H](c3ccccc3)N2[C@@H](c2ccc(O)cc2)[C@]12C(=O)N(C(=O)OCCOC)c1ccc(C#CC3(O)CCCCCC3)cc12,0.195,-1.07 (inactive),-0.7 (inactive),-0.465 (inactive),-0.804 (inactive),-0.179,0.134,0.187,0.331,0.858,1.91 (inactive),0.0313,0.842 (inactive),0.788 (inactive),0.0365 (inactive),0.222 (inactive),0.281,1.37 (inactive),0.903 (inactive),1.89

# From PubChem BioAssay
